# Results from PubChem BioAssay (NCI).
# Compounds without any hit were thinned out: in the full panel of roughly 83,000, 20% have a hit.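 Compound tested at a single concentration for 48 hours in 96-well plates; a percent growth value below 10 was scored as active.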 A number with no mark means an inactive call. Calls of active or inactive are those of the source.
# Test system: HL-60(TB) leukemia
# Assay: NCI-60 one-dose screen, 48 h (100 = growth as untreated, 0 = no growth, -100 = all killed)
# Details: 10 µM unless noted
row,SMILES,growth
1,COc1ccc(NC(=S)/N=c2\oc3c(OC)cccc3cc2-c2cc3ccccc3[nH]2)cc1,93.1%
2,CO[C@H]1/C=C(/C)CCC[C@H](C)[C@H](O)[C@@H](C)C(=O)C(C)(C)[C@@H](O)CC(=O)O[C@@H]1/C(C)=C/c1csc(C)n1,24.3%
3,CCOc1ccc(/C=C/C(=O)c2ccccc2)cc1,70.3%
4,C[C@H]1[C@H](C)CC[C@]2(C(=O)N3CCN(C)CC3)CC[C@]3(C)C(=CC[C@@H]4[C@@]5(C)C/C(=C/c6cccnc6)C(=O)C(C)(C)[C@@H]5CC[C@]43C)[C@H]12,-54.4% (active)
5,COc1cccc(-c2nc3sccn3c2/C=C/C(=O)c2ccc(C(F)(F)F)cc2)c1,46.2%
6,O=C(Nc1ccccc1)Nc1ccc(Nc2ncnc3sc4c(c23)CCCC4)cc1,97%
7,COc1ccc(CCN2CCCN3C2=Nc2ccccc2S3(=O)=O)cc1,3.21% (active)
8,O=[N+]([O-])c1cccc(-c2nc3sccn3c2-c2ccnc(NCCCNS(=O)(=O)c3ccc(F)cc3)n2)c1,-12.9% (active)
9,CN1CCN(CCCOc2ccc3ncnc(Nc4ccc(OCc5cccc(F)c5)c(Cl)c4)c3c2)CC1,-42.3% (active)
10,COc1cc(C(=O)N/N=C/c2cc3cc(OCc4ccccc4)ccc3nc2OC)cc(OC)c1OC,98.9%
11,CC(=O)/C(=C/c1ccc([N+](=O)[O-])cc1)C(=O)c1ccccc1,41.9%
12,C#C[C@@]1(O)[C@@H](CO)O[C@@H](n2cc(I)c3c(N)ncnc32)[C@@H]1O,-56.6% (active)
13,O=C(c1ccccc1)C(Nc1ccccc1)c1ccccc1 (stereo not drawn),84%
